Assay outcomes from PubChem.
CHX counter: counter-screen for Shiga toxin inhibitors: cycloheximide protein synthesis inhibition | cell reporter, cycloheximide protein synthesis inhibition counterscreen | max response, % | actives 12% (n = 300,000); in the data active = max response mostly above about 13%, no sharp cut-off; inactive = mostly below about 14%; note: read at 38.3 µM for the half of the compounds with a filed dose; 0% is about no effect
Pf growth 48h: inhibits P. falciparum growth in the first generation, 48 h. P. falciparum luciferase growth in erythrocytes, 48 h. Potency, µM (top dose mostly 28.7 µM), inactives show top-dose activity change, negative = inhibition, most hits filed as inhibitors. actives 5.9% (n = 310,000). AID 504832; note: potency is the fitted concentration of half-maximal effect; % is set by controls: 0 for no effect and ±100 for the full control effect
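Luciferase-expressing parasites in RBCs, 2% Hct / 0.1% parasitemia final; RPMI 1640 + 0.5% Albumax; 37 C, 5% CO2, one generation; luminescence read-out, lower signal = inhibition.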
LmPK inhibitor: inhibitors of Leishmania mexicana pyruvate kinase; purified LmPK, Kinase-Glo ATP luminescence, 1 h; Potency, µM (doses to about 57.5 µM), for the others: top-dose activity change, negative = inhibition, hits mostly inhibitors; actives 0.37% (n = 290,000); Q27686; note: potency is the fitted concentration of half-maximal effect; % is set by controls: 0 for no effect and ±100 for the full control effect
Target sequence (Q27686 whole entry, looked up): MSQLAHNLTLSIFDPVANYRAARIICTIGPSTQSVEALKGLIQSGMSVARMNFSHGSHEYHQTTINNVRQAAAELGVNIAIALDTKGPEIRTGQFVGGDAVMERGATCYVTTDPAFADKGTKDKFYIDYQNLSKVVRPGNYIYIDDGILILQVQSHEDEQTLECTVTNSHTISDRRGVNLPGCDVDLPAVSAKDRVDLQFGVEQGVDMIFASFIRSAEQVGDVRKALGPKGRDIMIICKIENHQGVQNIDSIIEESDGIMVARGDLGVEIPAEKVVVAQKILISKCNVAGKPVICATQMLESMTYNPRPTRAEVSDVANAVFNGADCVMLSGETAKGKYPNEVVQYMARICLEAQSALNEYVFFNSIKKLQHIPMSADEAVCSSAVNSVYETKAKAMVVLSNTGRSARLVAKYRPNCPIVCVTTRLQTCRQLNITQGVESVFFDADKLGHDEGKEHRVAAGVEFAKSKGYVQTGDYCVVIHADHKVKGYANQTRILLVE
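Kinase-Glo luminescence read after 1 h RT reaction of 0.1 nM LmPK with 0.5 mM PEP and 0.1 mM ADP. Activity scaled between uninhibited and enzyme-free controls.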
Pf growth 96h: P. falciparum growth inhibition at 96 hour, primary screen for plastid delayed-death inhibitors. AID 504834. P. falciparum luciferase reporter growth, 96 h. actives 6.9% (n = 320,000). Potency, µM (titrated, usually from 28.7 µM), inactives show at the highest dose activity change, negative = inhibition, actives largely listed as inhibitors; note: potency is the fitted concentration of half-maximal effect; % is set by controls: 0 for no effect and ±100 for the full control effect
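Two parasite generations (96 h, 37 C, 5% CO2) of compound exposure in infected erythrocytes (0.05% parasitemia, 2% hematocrit). Luciferase-reporter P. falciparum; decreased luminescence indicates inhibited growth, aimed at apicoplast-acting delayed death.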
Shiga inhibitor: inhibitors of Shiga toxin in Vero cells; Vero cells, Shiga toxin protein synthesis inhibition reporter; inhibition, % at 38.7 µM; actives 9.2% (n = 290,000); AID 2315; in the data active = inhibition mostly above about 28%, no sharp cut-off; inactive = mostly below about 43%; note: 0% is about no effect
* = called active by the depositor; i = inactive; ? = inconclusive; . = no result shown; [ ] = another dose, or the depositor's remark. Shown are actives, neighbours in structure and some others; about 22% of the full set was active somewhere. Unless noted, calls come from the whole dose curve; as a rule, active = well fitted inhibition curve with a large enough effect; inconclusive = small, poorly fitted or top-dose-only effect, or another doubt; inactive = no such curve, though single readings can be large or run the other way.

SMILES	CHX counter	Pf growth 48h	LmPK inhibitor	Pf growth 96h	Shiga inhibitor
CC(=O)c1c(Nc2ccc3c(c2)OCCO3)oc(C)cc1=O	52*	.	-3%	?	118*
O=C(CN(C(=O)CNC(=O)c1cccs1)c1ccc(F)cc1)NC1CCCC1	-3	-9%	-3%	31%	-6
COc1ccc(NC(=O)CC(c2ccco2)C(C)C)cc1 (centres undefined)	21*	?	4%	-13%	6
CC(CCN1C(Nc2ccccc2)=NC[C@@H]1Cc1ccccc1)c1ccccc1 (some centres undefined)	-2	?	2%	?	-6
COCCN1C(=O)Cc2c1nc(N)c1c(N)nc(N3CCN(c4ccc(F)cc4)CC3)c(C#N)c21	-3	7.4µM*	2%	?	-1
CCC(C)C(NS(=O)(=O)c1ccc(C)cc1)C(=O)N1CCOCCOCCOCC1 (centres undefined)	-3	1%	2%	-13%	1
COC(=O)C1(O)CC(C(C)C)=NN1C(=O)c1ccccc1 (centres undefined)	-2	24%	-2%	19%	2
COC(=O)c1ccccc1NC(=O)c1ccc(COc2cc(C)cc(C)c2)o1	3	?	2%	4.1µM*	-10
CC(C)(C)NC[C@H](O)c1cc(O)cc(O)c1	.	2%	.	-19%	.
Cn1cc(CN2CCC(n3nccc3NC(=O)c3ccccc3Cl)CC2)c2ccccc21	13	3.3µM*	5%	?	10
O=C(Nc1nnc(-c2cccs2)s1)c1cccc(F)c1	19*	173%	0%	-9%	59*
O=C1C(=O)c2cccc3cccc1c23	-1	10µM*	9%	6.6µM*	-3
CN1C(=O)c2ccc(NC(=O)c3cccc(N4C(=O)CCC4=O)c3)cc2C1=O	-1	34%	3%	-7%	24
O=C(C[n+]1ccc(C(=O)N/N=C/c2ccc(OCc3ccccc3)cc2)cc1)c1ccccc1	54*	.	-4%	?	62*
COc1cc(OC)cc(C(=O)N2CCC(C(=O)Nc3ccc4c(c3)OCCO4)CC2)c1	-2	0%	2%	6%	-6
Cc1ccc(NC(=O)CSc2nc3sc(C)cc3c(=O)n2C)cc1	-3	?	-1%	9.3µM*	-14
O=C(CSc1nc(-c2ccccc2)nc2ccc(F)cc12)Nc1cccc(C(=O)O)c1	-1	113%	0%	63%	2
C[C@@H](CNC1CCCCC1)OC(=O)c1ccccc1	.	2µM*	.	2.6µM*	.
CN(CC(=O)Nc1ccccc1Br)C(=O)c1cc2c(s1)CCCCC2	.	75%	.	46%	.
Cc1ccc(C)c(NS(=O)(=O)c2cc(C(=O)NCCC3=CCCCC3)ccc2C)c1	2	?	2%	?	-3
CCCCCCN(C(=O)CCCCCN1C(=O)NC(c2ccc(-c3ccccc3)cc2)C(C(=O)OCc2ccccc2)=C1C)C(C(=O)NCCCC)c1cccc(C(=O)OC)c1 (centres undefined)	-4	1.9µM*	0%	1.7µM*	-5
CCOn1c(-n2nc(C)cc2C)nc2ccccc2c1=O	-5	-6%	-4%	.	-13
COc1ccc(CCC(=O)NCCS(=O)(=O)N2CCN(c3ccc(OC)cc3)CC2)cc1	-3	7%	-2%	0%	17
CSc1ccccc1OCc1cc(C(=O)N(C)CCn2nc(C)cc2C)no1	31*	-15%	-7%	-29%	30*
COc1cc(/C=N\NC(=O)CC(=O)NCCc2ccccc2)ccc1O	1	-1%	-3%	10µM*	-4
SMILES	CHX counter	Pf growth 48h	LmPK inhibitor	Pf growth 96h	Shiga inhibitor
CCC(C)(C)C1CCC2(CC1)NC(=O)N(CC(=O)NCCc1ccc(OC)c(OC)c1)C2=O (centres undefined)	.	12µM*	.	?	.
Cc1ccc(S(=O)(=O)Nc2cccc(-c3ccc4nnc(C)n4n3)c2)s1	-1	-25%	-1%	-16%	3
C=CCn1c(O)c(C(C)=NC2CCN(Cc3ccccc3)CC2)c(=O)[nH]c1=O	-3	0%	4%	-14%	-8
COc1ccc2c(CC(=O)OCC(=O)NC(=O)c3cccn3C)coc2c1	1	4%	0%	19%	-17
O=[N+]([O-])c1ccc(-c2cn(-c3ccccc3F)c(=S)[nH]2)cc1	42*	66%	-1%	?	131*
O=c1c2ccccc2nnn1CSc1ccccc1	45*	234%	?	i	92*
CCCCCCNC1=NCCS1	-3	?	1%	-10%	-14
CN(C)N1C(N)=C(C#N)C(c2ccsc2)C2=C1CC(C)(C)CC2=O (centres undefined)	-3	-20%	2%	14%	8
Cc1[nH]nc(Nc2ccc(O)cc2)c1[N+](=O)[O-]	10	3%	-2%	-5%	16
